Common to all, as to test: NCI-60 one-dose screen, 48 h (100 = growth as untreated, 0 = no growth, -100 = all killed)
Conditions in all cases: 10 µM unless noted

Test [1] deals with DU-145 prostate.
The test system of test [2] is K-562 leukemia.
Test [3] deals with MALME-3M melanoma.
Test [4] deals with MDA-MB-231 breast.
In test [5] the test system is RXF 393 renal.
The subject of test [6] is SF-268 CNS.
Test [7] deals with SF-539 CNS.
Test [8] deals with UACC-257 melanoma.
Test [9] relates to M14 melanoma.
The test system of test [10] is HCT-15 colon.
Test [11] has as its system HT29 colon.
The test system of test [12] is SNB-75 CNS.
The test system of test [13] is SNB-19 CNS.
Test [14] deals with U251 CNS.
The test system of test [15] is PC-3 prostate.
The subject of test [16] is SK-MEL-5 melanoma.
For test [17], the system named is UACC-62 melanoma.
Test [18] has as its system LOX IMVI melanoma.
Test [19] deals with SK-MEL-28 melanoma.

The panel holds about 83,000 compounds, 20% with a hit somewhere; the sample as a whole holds those more often.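 How to read the values: 0–100, growth inhibition (40 = 60% inhibited); 0, no net growth; -100 to 0, cell death (-40 = 40% of starting cells died; -100 = all dead).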 A number with no mark means an inactive call. The source made the active and inactive calls. Rule for the calls: active = growth percent below 10; inactive = the rest.

With `OC(c1cc2cc(Cl)ccc2c2cc(C(F)(F)F)ccc12)C1CCCCN1` (centres undefined), the growth in test [1] is -95.8% (active); in test [2] it was -76.8% (active); in [3] it was -61.9% (active); in [4], -68% (active); in test [5], -95.4% (active); in test [6] it was -90.1% (active). Also, the growth in test [7] is -80.5% (active); in [8] it was -84% (active); in test [9] it was -72% (active); in test [10] it was -61.7% (active); in test [11], -87.3% (active); in test [12], -90% (active). Besides, the growth is -68.6% (active) in [13]; -93.4% (active) in [14]; -83.1% (active) in test [15]; -24.9% (active) in test [16]; -72.7% (active) in test [17]; -39.8% (active) in test [18]. In addition, the growth in [19] was -90.5% (active).
As to `COc1ccc(-c2n[nH]nc2-c2cc(OC)c3c(c2)OCO3)cc1`, the growth in test [1] was -4.79% (active); in test [2], -11% (active); in test [3], 34%; in [4], -25.9% (active); in test [5], 19.1%; in test [6], 16.7%. In addition, the growth in test [7] is -39.7% (active); in [8] it was 68%; in test [9], 8.15% (active); in test [10], 6.08% (active); in test [11], -9.19% (active); in test [12], 25.4%. The growth in [13] is 48.7%; in test [14], 1.06% (active); in test [15], -7.05% (active); in test [16], -1.56% (active); in test [17], 28%; in [18], -4.34% (active). Moreover, in [19], the growth is 46.3%.
Consider `Cc1c(O)c(=O)n(-c2ccccc2)n1C`, for which the growth in test [1] was 116%; in test [2], 106%; in test [3] it was 112%; in [4], 99.1%; in test [5], 124%; in test [6], 114%. The growth in [7] is 97.6%; in test [8], 119%; in test [9], 100%; in test [10] it was 92.7%; in test [11] it was 103%; in test [12] it was 98.3%. The growth in test [13] is 106%; in test [14], 105%; in test [16], 110%; in test [17] it was 98.7%; in test [18] it was 105%; in [19] it was 111%.
Turning to `C#CC[C@@H]1C[C@]2(C)[C@H]3CC=C4[C@H]5[C@@H](C)[C@H](C)CC[C@]5(C(=O)NCCCN5CCN(CCCN)CC5)CC[C@@]4(C)[C@]3(C)CC[C@H]2C(C)(C)[C@H]1OC(C)=O`, the growth in test [1] is 0.421% (active); in test [2], -23.3% (active); in [3], -81% (active); in test [4], -70.4% (active); in [5] it was -82.1% (active); in test [6] it was 85%. Besides, the growth was -94% (active) in [7]; -32.1% (active) in [8]; -69.2% (active) in [9]; -83.7% (active) in [10]; -72.8% (active) in [11]; -61.5% (active) in test [12]. Further, the growth in test [14] was -75.8% (active); in test [15], 15%; in test [16], -7.08% (active); in test [17], -68.1% (active); in test [18] it was -83.2% (active); in test [19], -84.6% (active).
Take `COc1ccc(Sc2[nH]c(C=O)c3ccccc23)cc1`: the growth was 74.6% in test [1]; -0.59% (active) in test [2]; 91.8% in test [3]; 49.3% in test [4]; 6.64% (active) in test [5]; 78% in test [6]. Besides, the growth in test [7] was 64.9%; in [8], 91.4%; in test [9] it was 76.6%; in [10], 63.1%; in [11], 19.4%; in [12], 6.71% (active). The growth in test [13] was 77.6%; in [14], 76.6%; in test [16], 70.1%; in [17], 46.7%; in test [18], 70.3%; in test [19] it was 81.9%.
Consider `COc1c(B(O)O)cccc1-c1nc2c(F)cc3n[nH]c(C)c3c2c2c1CCCC2`, for which the growth in test [1] was 15%; in test [2] it was 17.8%; in test [3] it was 55.9%; in test [4] it was 25.5%; in test [5], -19.3% (active); in [6], 17.5%. For the same compound, the growth in test [7] is 4.1% (active); in [8], 18.8%; in test [9], 41.1%; in test [10], 18.3%; in test [11], 17%; in test [12] it was -21.6% (active). Besides, the growth in [13] is 18.1%; in test [14], 13.6%; in [15], 27.3%; in [16] it was 20.4%; in test [17] it was 3.54% (active); in [18] it was 11.8%. Further, the growth in test [19] was 25%.
Consider `COc1ccc(NC(=O)C2c3ccccc3C(=O)N(CC(C)C)C2c2cccs2)cc1` (centres undefined), for which the growth in [1] was 98.9%; in test [2], 88.8%; in test [3] it was 113%; in test [4], 92.1%; in test [5], 79.2%; in [6], 95.1%. In addition, the growth is 98.9% in [7]; 97.2% in test [8]; 106% in test [9]; 98.9% in test [10]; 101% in test [11]; 92.6% in test [12]. Further, the growth was 96% in [14]; 95.1% in [15]; 89.1% in test [16]; 89.5% in [17]; 86.3% in [18]; 105% in test [19].
